According to PubChem BioAssay (NCI):
This is part of a sample that, as a whole, favours compounds with a hit. Of some 83,000 tested, about 20% had one in any assay.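 Growth was measured after 48 h exposure to one concentration of compound in 96-well plates. Values under 10 count as active.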 A number with no mark means an inactive call. Calls of active or inactive are those of the source.

tested on: SK-OV-3 ovarian; assay: NCI-60 one-dose screen, 48 h (100 = growth as untreated, 0 = no growth, -100 = all killed); settings: 10 µM unless noted

Row | SMILES | growth
1 | C=C1C(=O)O[C@H]2[C@H]1CC/C(Cn1cc(-c3cc(C)c(C)cc3C)nn1)=C\CC[C@@]1(C)O[C@@H]21 | 76.2%
2 | COc1ccc2c(CCCc3ccc(Cl)cc3Cl)c3[n+](cc2c1OC)CCc1cc2c(cc1-3)OCO2 | -8.36% (active)
3 | CCN1CCN(c2cc(C)nc(N(CCCNc3ccnc4cc(Cl)ccc34)Cc3ccc4c(c3)OCO4)n2)CC1 | 72.1%
4 | O=C1CC(c2ccc(Cl)cc2)c2ncn(-c3cccc(Cl)c3)c2N1 (configuration not stated) | 47.8%
5 | Cc1ccccc1Nc1nc2nonc2nc1Nc1cccc(C)c1C | 56.6%
6 | Fc1ccc(NCc2cn(-c3ccccc3)nc2-c2ccc(OCc3ccccc3)cc2)cc1Cl | 82.3%
7 | CCCCCCCC(=O)SCC/C=C/[C@@H]1CC(=O)NCc2cccc(n2)C2=N[C@@](C)(CS2)C(=O)N[C@@H](C(C)C)C(=O)O1 | -31.4% (active)
8 | COC(=O)C1CCc2sc3ncnc(Nc4cn[nH]c4C(=O)Nc4ccc(CN5CCN(C)CC5)cc4)c3c21 (configuration not stated) | 6.43% (active)
9 | C=CC(=O)N(C)[C@H]1C[C@H]2OC(C)(C1OC)n1c3ccccc3c3c4c(c5c6ccccc6n2c5c31)C(=O)NC4 (some centres not stated) | -21.3% (active)
10 | Cc1cc(N(CCNc2ccnc3cc(Cl)ccc23)Cc2ccc3c(c2)OCO3)nc(N2CCN(C)CC2)n1 | 67.4%
11 | CN1CCN(CCCOc2cccc3nc(Nc4ccc(Cl)c(C(F)(F)F)c4)ccc23)CC1 | 52.5%
12 | Nc1c2c(c(O)c3c1=C(CO)C=N3)=NCCS2 | -90.9% (active)
13 | Cc1cc(O)c2c(c1)C1OC(=O)CCCCCN1C1=C2C(=O)c2cccc(OC3CC(O)C(O)C(C)O3)c2C1=O (configuration not stated) | 89.8%
14 | CC1(C=O)NC(=O)NC1=O (configuration not stated) | 81.9%
15 | COc1ccc(Nc2ncccc2NC(=O)c2cn(Cc3cccc(Oc4ccccc4)c3)nn2)cc1 | 103%
16 | OCCNC(=S)Nc1ccc(-c2nc(N3C[C@H]4CC[C@@H](C3)O4)c3cccn3n2)cc1 | -33.7% (active)
17 | O=C(c1ccccc1)C(c1ccccc1)N1CCOCC1 (configuration not stated) | 105%
18 | NN1C(=O)CSC1=S | 98.6%
19 | CC12O[C@H](C[C@@H](OC(=O)CCC(=O)O)[C@H]1O)n1c3ccccc3c3c4c(c5c6ccccc6n2c5c31)C(=O)NC4=O | -8.63% (active)
20 | C=C1[C@@H](O)C[C@H]2C(C)(C)C[C@H](Cl)C[C@]2(C)[C@H]1C[C@H](O)[C@H]1CC(=O)NC1=O | -29.7% (active)
21 | COC(=O)[C@H](Cc1ccccc1)NC(=O)[C@@H](OC)[C@@H]1Cc2cc3cc(OC4CC(OC5CC(O)C(O)C(C)O5)C(O)C(C)O4)c(C)c(O)c3c(O)c2C(=O)[C@H]1OC1CC(OC2CC(OC3CC(C)(O)C(O)C(C)O3)C(O)C(C)O2)C(O)C(C)O1 (some centres not stated) | 17%
22 | CCOC(=O)C1=C(C)N=C2Sc3cccc(OC)c3N2[C@H]1c1ccccn1 | 99.5%
23 | CNC(=O)c1cc(Oc2cccc3nc(Nc4ccc(Oc5ccccc5)cc4)ccc23)ccn1 | 87.1%
24 | COc1ccc(-c2nc(N)ncc2Oc2ccccc2OC)c(O)c1 | 24.8%
25 | CSc1nc2ncncc2[nH]1 | 113%
26 | Nc1c2c(c(O)c3c1=C(CO)C=N3)=NCCS2=O (configuration not stated) | 77%
27 | CC(C)=CCc1cc2c(cc1O)C1=C(C(=O)C3=C(NCCS3(=O)=O)C1=O)C(C=C(C)C)O2 (configuration not stated) | 69.3%
28 | CC/C=C\C[C@H]1C/C=C2/C(=O)C=C[C@@H]2C/C=C\CCCC(=O)O1 | 60.2%

tested on: IGROV1 ovarian; assay: as above; settings: 10 µM unless noted

Row | SMILES | growth
29 | CO/C=C/C(=O)c1cc2cnc3c(=N)cc(NC(=O)C(C)C)c([nH]1)c23 | -40% (active)
30 | Cc1cc2c(-c3nc4ccccn4c3Nc3cccc4ccccc34)c(O)c(O)cc2c(O)c1-c1c(C)cc2c(-c3nc4ccccn4c3Nc3cccc4ccccc34)c(O)c(O)cc2c1O | 47.8%
31 | Cc1cc(N2CCOCC2)nc(N(CCNc2ccnc3cc(Cl)ccc23)Cc2cccs2)n1 | 35.1%
32 | CCCCCCCC(=O)SCC/C=C/[C@@H]1CC(=O)NCc2cc(ccn2)C2=N[C@@](C)(CS2)C(=O)N[C@@H](C(C)C)C(=O)O1 | -8.98% (active)
33 | Cc1sc2c(c1C)c(=O)nc1c(-c3nc4ccccc4s3)n[nH]n12 | 94.2%
34 | CC(C)(C)CC(C)(C)Nc1c(-c2c(O)c3ccccc3oc2=O)nc2c(Cl)cc(C(F)(F)F)cn12 | 90.4%
35 | CCOc1cccc(/C=N/NC(=O)c2ccccc2Nc2ccnc(C(F)(F)F)c2)c1O | -13.8% (active)
36 | Cc1cc2c(-c3nc4ccccn4c3NC3CCCCC3)c(O)c(O)cc2c(O)c1-c1c(C)cc2c(-c3nc4ccccn4c3NC3CCCCC3)c(O)c(O)cc2c1O | 36.2%
37 | C=CCC(=O)N[C@H](/C=C/C(=O)O)Cc1ccc(-c2cc(Cl)cc(Cl)c2)cc1 | 114%
38 | CN1CCN(c2nc(NCCNc3ccnc4cc(Cl)ccc34)c3ccccc3n2)CC1 | 30.2%
39 | C[C@@H](C[C@H](CCO)c1cc(C(F)(F)F)cc(C(F)(F)F)c1)c1ccc2ccccc2c1 | 75.3%
40 | C=C1C(=O)O[C@H]2[C@H]1CC/C(Cn1cc(-c3cc(C)c(C)cc3C)nn1)=C\CC[C@@]1(C)O[C@@H]21 | -63.9% (active)
41 | COc1ccc2c(CCCc3ccc(Cl)cc3Cl)c3[n+](cc2c1OC)CCc1cc2c(cc1-3)OCO2 | -8.37% (active)
42 | CCN1CCN(c2cc(C)nc(N(CCCNc3ccnc4cc(Cl)ccc34)Cc3ccc4c(c3)OCO4)n2)CC1 | 5.03% (active)
43 | O=C1CC(c2ccc(Cl)cc2)c2ncn(-c3cccc(Cl)c3)c2N1 (configuration not stated) | 59.8%
44 | Cc1ccccc1Nc1nc2nonc2nc1Nc1cccc(C)c1C | 74%
45 | Fc1ccc(NCc2cn(-c3ccccc3)nc2-c2ccc(OCc3ccccc3)cc2)cc1Cl | 96.9%
46 | CCCCCCCC(=O)SCC/C=C/[C@@H]1CC(=O)NCc2cccc(n2)C2=N[C@@](C)(CS2)C(=O)N[C@@H](C(C)C)C(=O)O1 | 3.42% (active)
47 | COC(=O)C1CCc2sc3ncnc(Nc4cn[nH]c4C(=O)Nc4ccc(CN5CCN(C)CC5)cc4)c3c21 (configuration not stated) | 4.94% (active)
48 | C=CC(=O)N(C)[C@H]1C[C@H]2OC(C)(C1OC)n1c3ccccc3c3c4c(c5c6ccccc6n2c5c31)C(=O)NC4 (some centres not stated) | 13.7%

Row | SMILES | growth
49 | Cc1cc(N(CCNc2ccnc3cc(Cl)ccc23)Cc2ccc3c(c2)OCO3)nc(N2CCN(C)CC2)n1 | 51.7%
50 | CN1CCN(CCCOc2cccc3nc(Nc4ccc(Cl)c(C(F)(F)F)c4)ccc23)CC1 | 55.4%
51 | Nc1c2c(c(O)c3c1=C(CO)C=N3)=NCCS2 | -64.3% (active)
52 | Cc1cc(O)c2c(c1)C1OC(=O)CCCCCN1C1=C2C(=O)c2cccc(OC3CC(O)C(O)C(C)O3)c2C1=O (configuration not stated) | 96.4%
53 | CC1(C=O)NC(=O)NC1=O (configuration not stated) | 111%
54 | COc1ccc(Nc2ncccc2NC(=O)c2cn(Cc3cccc(Oc4ccccc4)c3)nn2)cc1 | 98.8%
55 | OCCNC(=S)Nc1ccc(-c2nc(N3C[C@H]4CC[C@@H](C3)O4)c3cccn3n2)cc1 | -19.9% (active)
56 | O=C(c1ccccc1)C(c1ccccc1)N1CCOCC1 (configuration not stated) | 104%
57 | NN1C(=O)CSC1=S | 110%
58 | CC12O[C@H](C[C@@H](OC(=O)CCC(=O)O)[C@H]1O)n1c3ccccc3c3c4c(c5c6ccccc6n2c5c31)C(=O)NC4=O | 20.4%
59 | C=C1[C@@H](O)C[C@H]2C(C)(C)C[C@H](Cl)C[C@]2(C)[C@H]1C[C@H](O)[C@H]1CC(=O)NC1=O | -15.4% (active)
60 | COC(=O)[C@H](Cc1ccccc1)NC(=O)[C@@H](OC)[C@@H]1Cc2cc3cc(OC4CC(OC5CC(O)C(O)C(C)O5)C(O)C(C)O4)c(C)c(O)c3c(O)c2C(=O)[C@H]1OC1CC(OC2CC(OC3CC(C)(O)C(O)C(C)O3)C(O)C(C)O2)C(O)C(C)O1 (some centres not stated) | 25.5%
61 | CCOC(=O)C1=C(C)N=C2Sc3cccc(OC)c3N2[C@H]1c1ccccn1 | 101%
62 | CNC(=O)c1cc(Oc2cccc3nc(Nc4ccc(Oc5ccccc5)cc4)ccc23)ccn1 | 92.4%
63 | COc1ccc(-c2nc(N)ncc2Oc2ccccc2OC)c(O)c1 | 48.7%
64 | CSc1nc2ncncc2[nH]1 | 76.1%
65 | Nc1c2c(c(O)c3c1=C(CO)C=N3)=NCCS2=O (configuration not stated) | -15.2% (active)
66 | CC(C)=CCc1cc2c(cc1O)C1=C(C(=O)C3=C(NCCS3(=O)=O)C1=O)C(C=C(C)C)O2 (configuration not stated) | 1.26% (active)
67 | CC/C=C\C[C@H]1C/C=C2/C(=O)C=C[C@@H]2C/C=C\CCCC(=O)O1 | -26.7% (active)
